# From PubChem BioAssay AID686978 (National Center for Advancing Translational Sciences (NCATS), 2013)
# In all, about 420,000 compounds went through this assay and about 64,000 (15%) were called active. Roughly 27% stayed inconclusive and do not appear here. The call rests on the fitted dose curve; in most records, active means well fitted inhibition curve with a large enough effect; inconclusive means small, poorly fitted or top-dose-only effect; inactive means flat fitted curve, though single readings scatter. The list is a sample of the results. A call without a number means that no potency is given here.
# Test: qHTS for Inhibitors of human tyrosyl-DNA phosphodiesterase 1 (TDP1): qHTS in cells in absence of CPT; further: nearly all actives have a fitted effect of over 55% in size
# Settings: DT40 Tdp1-/- hTDP1 cells, no CPT, ATP luminescence, 48 h; activity change, negative = growth inhibition: at 46.2 µM (top of the series)
# How it was run: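 DT40 Tdp1-/-;hTDP1 cells, no CPT (DMSO vehicle only), 400 cells/well; compounds pin-transferred; ≥48 hr, 37 °C; CellTiter-Glo 30 min RT dark, luminescence read.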
# Potency means the concentration at half of the fitted maximal effect.
row,SMILES,Potency
1,CC(C)S(=O)(=O)c1oc(-c2ccc(F)cc2)nc1S(=O)(=O)c1ccc(F)cc1,0.326 µM (active)
2,CCCN1CC=C2C(C#N)=C(N)C(C#N)(C#N)C(c3cc(OC)ccc3OC)C2C1 (stereo unspecified),inactive
3,O=C(Nc1ccccc1-c1ccccc1)c1ccccc1[N+](=O)[O-],inactive
4,Cc1cc(C)cc(NS(=O)(=O)Cc2ccccc2)c1,inactive
5,CCn1cc(C(=O)N2CC(C)CC(C)C2)c(=O)c2cc(S(=O)(=O)N3CCCC3)ccc21 (stereo unspecified),inactive
6,O=c1[nH]cnc(O)c1C(c1ccc(F)cc1)c1c(O)nc[nH]c1=O,inactive
7,COc1ccc(C(=O)Oc2ccc(-c3nnco3)cc2)cc1S(=O)(=O)N1CCOCC1,inactive
8,Cc1ccc(CNC(=O)CC(NC(=O)c2ccccc2)c2ccccc2)cc1 (stereo unspecified),inactive
9,CCOC(=O)c1cnc(-n2nc(C)cc2C)nc1Nc1cccc(C(C)=O)c1,8.2 µM (active)
10,Cc1cc(C(=O)COc2ccccc2[N+](=O)[O-])c(C)n1-c1cccc(S(=O)(=O)N2CCOCC2)c1,23.1 µM (active)
11,CCOc1ccc(NC(=O)Cn2c(C)ccc(C#N)c2=O)cc1,inactive
12,COc1ccc(CNC(=O)C(=O)N2CCC3(CC2)OCCN3S(=O)(=O)c2ccc(C)cc2)cc1,inactive
13,O=C(Nc1cc(C(F)(F)F)ccc1Cl)c1ccc2c(c1)CCN2S(=O)(=O)c1ccccc1,11.6 µM (active)
14,O=[N+]([O-])c1cc(C(F)(F)F)ccc1NN=C1CCCC1,inactive
15,CC1=C(C(=O)OCc2ccccc2)C(c2ccc(C(F)(F)F)cc2)NC(=O)N1CCCCCC(=O)O (stereo unspecified),inactive
16,Cc1cc(NC(=O)CSc2ncc(C(=O)Nc3ccc(Cl)cc3)c(=O)n2C)no1,inactive
17,Cc1ccc(C)n1-c1nnc(N2CCC(C(=O)NCc3ccc(F)cc3)CC2)s1,23.1 µM (active)
18,S=C(c1ccccc1)N1CCCC1,inactive
19,N#Cc1cccc(-c2nc3cnc(N4CCNCC4)nc3n(C3CC3)c2=O)c1,3.66 µM (active)
20,Cc1[nH]c2ccccc2c1C(=O)CSCC(=O)O,inactive
21,Cc1c(NC(=S)Nc2ccccc2)c(=O)n(-c2ccccc2)n1C,inactive
22,Cc1sc2nc(CSCC(=O)Nc3c(Cl)cccc3Cl)[nH]c(=O)c2c1C,9.2 µM (active)

row,SMILES,Potency
1,O=C1CSC(=S)N1c1ccc(Cl)c(Cl)c1,inactive
2,CN1CCN(CCNC(=O)Nc2ccccc2[N+](=O)[O-])CC1,inactive
3,Cc1ccc(Nc2c3c(nc4ccccc24)CCC3)cc1,18.4 µM (active)
4,CCOC(=O)c1cnc(SCC(=O)NCc2ccco2)nc1N,inactive
5,Cc1ccc(-c2nc3c(cnn3-c3ccccc3)c(=O)o2)cc1,inactive
6,O=C1c2ccccc2C(=O)N1CCC(O)C[N+](=O)[O-] (stereo unspecified),inactive
7,Cc1nn(-c2ccccc2)c(C)c1/C=C/C(=O)OC(C)C(N)=O (stereo unspecified),inactive
8,O=C(CSc1nc2c(c(=O)[nH]1)CN(Cc1ccc3c(c1)OCO3)CC2)Nc1cc(F)ccc1F,inactive
9,COc1ccc(-c2noc(-c3ccc(C)cc3)n2)cc1,inactive
10,Cc1ccc(NC(=O)COC(=O)CCc2nc3ccccc3n2-c2ccccc2)c(C)c1,inactive
11,O=C1CC(c2ccccc2)C(c2ccccc2)=NN1 (stereo unspecified),inactive
12,Nc1nc2cc(Cl)ccc2n1N,inactive
13,Cc1ccc(S(=O)(=O)NCCC(=O)Nc2cccc(S(N)(=O)=O)c2)cc1C,inactive
14,Cc1ccccc1OCC(O)CN1CCN(c2ccccn2)CC1 (stereo unspecified),inactive
15,NCC(=O)c1cccc2ccc[n+]([O-])c12,inactive
16,Cc1ccc2c(c1)NCC(C(=O)NC1CCC(C)CC1)O2 (stereo unspecified),inactive
17,O=C(CCCOc1ccccc1)NCc1ccco1,inactive
18,CCC(=O)c1ccc(OCC(O)Cn2nc(C)c(C(C)=O)c2C)cc1 (stereo unspecified),inactive
19,O=C(/C=C/c1ccc(F)cc1)Nc1cccc(S(=O)(=O)Nc2cccc(C(F)(F)F)c2)c1,8.2 µM (active)
20,COc1cc(NC(=O)C2CCN(c3cnccn3)CC2)cc(OC)c1,inactive
21,CCCCN1CC(CO)Oc2cccc(F)c2S1(=O)=O (stereo unspecified),inactive
22,Cc1ccc(S(=O)(=O)NCCC(=O)NNC(=O)C2COc3ccccc3O2)cc1 (stereo unspecified),inactive

row,SMILES,Potency
1,CCOC(=O)c1c(C)[nH]c(C(=O)NCCN2CCOCC2)c1C,inactive
2,O=C(CSc1ncnc2scc(-c3ccccc3)c12)NCc1ccc2c(c1)OCO2,inactive
3,Cc1ccc(NC(=O)COC(=O)C2CC2)cc1S(=O)(=O)N1CCOCC1,inactive
4,O=C(Nc1cccc(S(=O)(=O)N2CCCC2)c1)c1cncc(Br)c1,13 µM (active)
5,O=C(NNS(=O)(=O)c1ccc(Cl)cc1)C1CCN(Cc2ccccc2)CC1,inactive
6,Oc1c(C=Nc2cccc3nsnc23)ccc2ccccc12,inactive
7,CC1CCN(CCCn2c(SCC(=O)NC3CCCC3)nc3ccccc3c2=O)CC1,inactive
8,COc1ccc(NC(=O)Cn2nnc(C(=O)NCCc3ccc(OC)c(OC)c3)c2N)cc1,inactive
9,Cc1cc(NCc2cccnc2)no1,inactive
10,COc1cc(C(=O)OCc2ccc([N+](=O)[O-])cc2)cc(OC)c1OC,inactive
11,Cc1oc2ccc(O)c(CN3CCCCC3)c2c1C(=O)Nc1cccc(C(F)(F)F)c1,23.1 µM (active)
12,CCC(=O)c1cn(CCOc2ccccc2OC)c2ccccc12,23.1 µM (active)
13,COc1ccc(NC(=O)C2CCCN(S(=O)(=O)c3c(C)[nH]c(=O)[nH]c3=O)C2)c(OC)c1 (stereo unspecified),inactive
14,CC1(C(=O)NCc2ccccc2)CSCC(=O)N1CCCn1ccnc1 (stereo unspecified),inactive
15,Cn1nnnc1SCC(=O)Nc1nc2ccccc2s1,inactive
16,CC1(C(=O)Nc2cccc3c2CCCC3)CCN1C(=O)C1(c2ccccc2)CC1 (stereo unspecified),14.6 µM (active)
17,CC1CCN(CCCNC(=O)CN2C(=O)CSc3ccc(S(=O)(=O)N4CCCCC4)cc32)CC1,inactive
18,O=C(O)c1ccccc1NC(=S)NC(NC(=O)c1ccccc1[N+](=O)[O-])C(Cl)(Cl)Cl (stereo unspecified),inactive
19,O=C(O)CSc1c2c(nc3cc(C(=O)Nc4cccc(C(F)(F)F)c4)ccc13)CCCC2,inactive
20,O=C(NNS(=O)(=O)Cc1ccccc1)c1ccc([N+](=O)[O-])cc1,inactive
21,O=C(CN1CCN(Cc2ccccc2)CC1)NC(c1ccccc1)c1ccccc1,23.1 µM (active)
22,CCn1cc(CN2CCCC(CNS(=O)(=O)Cc3ccccc3)C2)cn1 (stereo unspecified),inactive

row,SMILES,Potency
1,COC(=O)C1=C(c2ccccc2)c2ccccc2S(=O)(=O)N1CC(=O)Nc1ccccc1C(F)(F)F,inactive
2,Cc1c(Br)c([N+](=O)[O-])nn1C(C)C(=O)Nc1nccs1 (stereo unspecified),inactive
3,CCOc1ncccc1C(=O)N(C)CC(=O)Nc1ccc(F)cc1,inactive
4,CCc1cccc(NC(=O)C2CCCN(S(=O)(=O)c3ccc4[nH]c(=O)ccc4c3)C2)c1 (stereo unspecified),inactive
5,Cn1c(N)cc(-c2ccc(F)cc2)c(C#N)c1=O,inactive
6,CC(=O)c1cc(-c2ccccc2)n(CC(=O)NC2CCCCC2)c1C,inactive
7,Cn1cc(CCC(=O)N2CCCC(C(=O)c3ccc(C(C)(C)C)cc3)C2)cn1 (stereo unspecified),20.6 µM (active)
8,COc1ccccc1C(=O)NCCC(=O)NN1C(=O)NC2(CCCCC2)C1=O,inactive
9,CC(C)C[C@@H]1COc2cc(N3CCC[C@@H]3CO)ccc2S(=O)(=O)N1,inactive
10,Cc1nn(C(=O)c2c(F)cccc2F)c(C)c1S(=O)(=O)N1CCOCC1,inactive
11,CCOc1ccc(C(=O)N(Cc2ccc(N(C)C)cc2)C2CCS(=O)(=O)C2)cc1 (stereo unspecified),inactive
12,Cn1cccc1C(=O)Nc1nccs1,inactive
13,Nc1nc(SCC(=O)NCCN2CCOCC2)nc2sc3c(c12)CCC3,inactive
14,CCC1CCCCN1S(=O)(=O)Cc1ccccc1Cl (stereo unspecified),inactive
15,COc1cc(CC(=O)N2CCC(n3nccc3NC(=O)C3CC3)CC2)cc(OC)c1OC,inactive
16,Cn1cnc(C(F)(F)F)c1-c1ccc([N+](=O)[O-])cc1,inactive
17,Cn1cnc([N+](=O)[O-])c1Sc1ccccc1,23.1 µM (active)
18,N#Cc1ccc(C(=O)Nc2nc(-c3cccs3)c(C(=O)C(F)(F)F)s2)cc1,1.3 µM (active)
19,Cc1nnc(SCC(=O)N(C(C)C)C(C)C)nc1C,inactive
20,COC(=O)c1ccc(NC(=O)CN(c2ccc(C)cc2)S(=O)(=O)c2c(C)n[nH]c2C)cc1,inactive
21,CCCN(CC1CC1)C(=O)COC(=O)c1ccc(C)cc1O,inactive
22,COc1cc(C(=O)NN(CCC#N)C2=NS(=O)(=O)c3ccccc32)cc(OC)c1OC,inactive

row,SMILES,Potency
1,Cc1ccc(C)c(N2CCN(C(=O)CN3C(=O)COc4ccc(S(=O)(=O)N5CCCCCC5)cc43)CC2)c1,16.4 µM (active)
2,O=C(NCc1ccco1)c1cccc(-c2ccc3nncn3c2)c1,inactive
3,COC(=O)c1cn(-c2ccccc2)nc1-c1cccnc1,inactive
4,CSc1ccccc1NC(=O)c1ccc2c(c1)CCN2S(C)(=O)=O,inactive
5,Cc1ccc(-n2c(SCC(=O)NCCC3=CCCCC3)nc3n[nH]c(C)c3c2=N)cc1Cl,3.26 µM (active)
6,COc1ccccc1NC(=O)C1=C(C)Nc2nnnn2C1c1cccc(Br)c1 (stereo unspecified),inactive
7,Cc1ccnc(N2CCCC(C(=O)NC3CC3)C2)n1 (stereo unspecified),inactive
8,COc1ccc(CNC(=O)c2ccc3c(c2)nc2n3CCOC2)c(OC)c1,inactive
9,COc1ccccc1NC(=O)C1CCCN1S(=O)(=O)c1ccc(Cl)cc1 (stereo unspecified),16.4 µM (active)
10,C[C@H](NC(=O)c1nc[nH]c1C(=O)NCC(=O)OC(C)(C)C)c1ccccc1,inactive
11,O=C1NCC(c2ccccc2)(c2ccccc2)C(=O)N1,inactive
12,CCc1cccc(C)c1Nc1c(-c2ccc(N(C)C)cc2)nc2ncccn12,10.3 µM (active)
13,CC(NC(=O)c1ccccc1C(=O)O)c1ccc(-n2ccnc2)cc1 (stereo unspecified),inactive
14,CCOc1cc(NC(=O)CCl)c(OCC)cc1NC(C)=O,16.4 µM (active)
15,CCCCNCc1ccc(SC)cc1,inactive
16,CCn1nnc(NC(=O)c2cc(Cl)c(OC)c(Cl)c2)n1,inactive
17,CC(C)(C)C(=O)N(Cc1ccccc1)c1ccccn1,inactive
18,O=C(COC(=O)CCOc1ccccc1)Nc1cc(S(=O)(=O)N2CCCCC2)ccc1Cl,inactive
